Screening results from PubChem.
Most compounds without a hit are left out; they make up all but 7.4% or so of the library.
ELG1 genotoxic: induces genotoxicity in HEK293T cells with luciferase-tagged ELG1; AID 504466; 1.3% of 330,000 active; HEK293T ELG1-luciferase reporter, luminescence, 16 h; Potency, µM (highest dose often 46 µM), most hits filed as activators; note: nearly all actives have a fitted effect of over 60% in size
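HEK293T cells expressing luciferase-tagged ELG1 were exposed to compound or DMSO vehicle for 16 hr at 37 °C and 5% CO2. Luciferase activity was then measured with ONE-Glo after 30 min at room temperature.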
FLuc counter: inhibits or activates purified firefly luciferase, miR-21 counter-screen | purified FLuc, Km substrates, luminescence inhibition | Potency, µM (highest dose often 57.5 µM), actives largely listed as inhibitors | 6.9% of 360,000 active | AID 588342; note: nearly all actives have a fitted effect of over 55% in size
Target sequence (P08659 whole entry, looked up): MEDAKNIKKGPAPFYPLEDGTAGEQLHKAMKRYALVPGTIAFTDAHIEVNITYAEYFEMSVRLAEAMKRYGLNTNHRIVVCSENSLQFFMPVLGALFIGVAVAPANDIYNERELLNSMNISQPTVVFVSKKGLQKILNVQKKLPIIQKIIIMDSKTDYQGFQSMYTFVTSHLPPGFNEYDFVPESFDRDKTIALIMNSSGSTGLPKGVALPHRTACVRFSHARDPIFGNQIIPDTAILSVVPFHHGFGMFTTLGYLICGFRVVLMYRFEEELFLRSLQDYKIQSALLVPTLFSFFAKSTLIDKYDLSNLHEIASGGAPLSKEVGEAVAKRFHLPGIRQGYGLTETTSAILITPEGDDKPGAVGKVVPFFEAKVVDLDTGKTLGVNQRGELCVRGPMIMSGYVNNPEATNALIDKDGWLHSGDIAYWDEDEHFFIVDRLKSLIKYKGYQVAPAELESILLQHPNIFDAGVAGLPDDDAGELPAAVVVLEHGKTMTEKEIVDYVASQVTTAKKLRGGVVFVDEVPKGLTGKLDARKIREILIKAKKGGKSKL
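Purified P. pyralis luciferase (10nM final) with 10uM D-luciferin and 10uM ATP (Km levels) in 50mM Tris acetate pH 7.5, 10mM Mg acetate, 0.01% Tween-20, 0.05% BSA; qHTS 6-point titration, ~60 µM downward; luminescence read.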
SMN2 splice up: enhancers of SMN2 splice variant expression. 2.8% of 210,000 active. HEK293 SMN2-luciferase splicing reporter, luminescence, 30-36 h. Potency, µM (titrated, usually from 46.1 µM), most hits filed as activators; note: nearly all actives have a fitted effect of over 55% in size
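HEK293 cells carry an SMN2 minigene-luciferase reporter in which exon 7 inclusion puts luciferase in frame. Cells were seeded at 2000 cells/well, attached for 10-12 hours, then exposed to compounds for 30-36 hours at 37C before ONE-Glo luminescence.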
Rab9 promoter act: Rab9 promoter activation | Huh7 Rab9 promoter-luciferase reporter, luminescence, 24 h | Potency, µM (series often up to 9.22 µM), most hits filed as activators | 2.8% of 320,000 active | AID 485297; note: nearly all actives have a fitted effect of over 60% in size
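Quantitative HTS format; Huh7 Rab9-luciferase reporter cells (1500/well) receive compound 2 h post-plating, incubate 24 h at 37 °C, then get luciferase reagent for 10 min before luminescence reading.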
Luc counter: counter-screen: inhibitors of Kinase-Glo firefly luciferase; Q27757; Kinase-Glo luciferase, ATP luminescence, 8 min; Potency, µM (top dose mostly 38.3 µM), actives largely listed as inhibitors; 0.28% of 200,000 active; AID 1379; note: nearly all actives have a fitted effect of over 60% in size
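Luminescence was the read-out, taken after 8-minute incubation at ambient temperature. Luciferase turned over luciferin with 10 uM ATP in imidazole pH 7.2 buffer containing KCl, MgCl2, Tween 20 and BSA.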
NPC1 prom act: activates the NPC1 promoter. Potency, µM (highest dose often 9.22 µM), hits mostly activators. Huh7 NPC1 promoter luciferase reporter, 24 h. 2.4% of 320,000 active. AID 485313; note: nearly all actives have a fitted effect of over 60% in size
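Stable NPC1-promoter luciferase Huh7 line; cpd (DMSO) 24 h, 37 °C, 5% CO2; Amplite luciferase reagent 10 min RT; luminescence readout. qHTS format.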
A number is an active result; . = inactive; ? = inconclusive; / = no result shown; [ ] = dose if it differs, or a comment. Calls come from the whole dose curve; as a rule, active = well fitted curve in the direction sought with a large enough effect; inconclusive = small, poorly fitted or top-dose-only effect, or another doubt; inactive = no such curve, though single readings can be large; an effect the other way counts as inactive or inconclusive.

SMILES | ELG1 genotoxic | FLuc counter | SMN2 splice up | Rab9 promoter act | Luc counter | NPC1 prom act
Cc1nc(N2CCCC2)ncc1C(=O)N1CCN(c2ccc(Cl)cc2)CC1 | / | . | / | / | / | /
Nc1ccc2nc3c(=O)n(C4CCCCC4)c(=O)[nH]c3nc2c1 | ? | 12µM | / | ? | / | ?
O=C(NC(=S)NC1CCS(=O)(=O)C1)c1ccccc1 (stereo unspecified) | . | . | / | . | / | .
O=C(c1cc(-c2ccc(Cl)c(Cl)c2)on1)N1CCN(c2ccccc2)CC1 | . | ? | . | . | . | .
CCOC(=O)c1ccc(NC(=O)Nc2ccc(F)cc2)cc1 | . | 11µM | . | . | . | .
COc1cccc(CNC(=O)CN(c2ccc(C)cc2)S(=O)(=O)N(C)C)c1OC | / | . | . | / | / | /
CCOc1ccc(-n2nc3ccc(N)cc3n2)cc1 | ? | 0.76µM | / | . | / | ?
O=C(NNC(=O)c1ccccc1O)c1ccco1 | ? | 19µM | ? | ? | . | ?
Cc1ccn2cc(C(=O)Nc3nnc(C)s3)nc2c1 | ? | 15.1µM | / | 3.16µM | / | ?
COc1ccccc1C(=O)NCC(c1cccnc1)N1CCc2ccccc2C1 (stereo unspecified) | / | 2.7µM | / | / | / | /
CCCCN1CCCc2cc(CN(CCCN3CCOCC3)C(=O)Nc3ccc(CC)cc3)ccc21 | / | . | / | / | / | /
CSc1ncccc1C(=O)Nc1nc(C(C)(C)C)cs1 | . | 16.9µM | / | . | / | .
CC1CCCN(c2oc(-c3cccc4ccccc34)nc2C#N)C1 (stereo unspecified) | ? | 5.4µM | . | ? | . | ?
Cc1ccc(C)c(NC(=O)CSc2nnc(CNC(=O)c3ccccc3)n2-c2ccccc2)c1 | / | . | . | / | / | /
Cc1cc(N2CCCCC2)nc2ccc(NC(=O)CCC(=O)N3CCN(c4ccccc4)CC3)cc12 | / | 9.5µM | . | / | / | /
N/C(CC(=O)Nc1ccc(F)c(Cl)c1)=N\OC(=O)c1cccs1 | . | . | / | . | / | .
COc1cccc(NC(=O)Nc2cccn(Cc3ccccc3)c2=O)c1 | . | 17µM | . | . | . | .
c1ccc2c(c1)NC1(CCCCC1)n1c-2nc2ccccc21 | ? | 21µM | . | . | . | ?
COc1ccc2cc3cc(C(=O)NCCCN4CCc5ccccc5C4)sc3nc2c1 | . | 9.53µM | 15.8µM | 4.47µM | . | ?
CCOc1ccc(-n2c(=O)c3c4c(sc3n(CC(=O)NC(C)CC)c2=O)CCC4)cc1 (stereo unspecified) | / | . | . | / | / | /
Cn1c(O)c(N=NC(=O)CNC(=O)c2ccccc2)c2ccccc21 | . | . | / | . | / | .
CCCC(=O)Nc1nn(CC)c2nc3ccc(C)cc3cc12 | . | . | / | . | / | .
CC1(C)CC(NC(=O)c2ccc3c(c2)OCO3)CC(C)(C)N1 | . | . | . | . | . | .
O=C(CSc1ccc([N+](=O)[O-])cn1)Nc1ccc2c(c1)OCCO2 | . | ? | . | . | . | .
O=C(Cn1c(-c2cccs2)cc2ccccc21)NCc1ccccc1Br | / | . | / | / | / | /
SMILES | ELG1 genotoxic | FLuc counter | SMN2 splice up | Rab9 promoter act | Luc counter | NPC1 prom act
CCCc1cc(NCC2CCCO2)n2c(nc3ccccc32)c1C#N (stereo unspecified) | . | 16.9µM | . | . | . | .
COc1ccc(OCc2nc3ccccc3[nH]2)cc1 | 1.84µM | 3.38µM | 11.2µM | 0.562µM | ? | 1.58µM
O=C(Cc1ccc(Br)cc1)OCC(=O)c1ccc2c(c1)OCCO2 | . | 17µM | . | . | . | .
Cn1c(C(=O)NCC2CCCO2)cc2oc3ccccc3c21 (stereo unspecified) | ? | 13µM | . | 1.6µM | . | 2.8µM
COCCCNC(=O)c1cc(Nc2ccc(OC)cc2OC)nc2ccccc12 | . | 19µM | / | . | / | .
O=C(N/N=C/c1cccnc1)c1cc(O)c(O)c(O)c1 | . | . | / | . | / | .
CS(=O)(=O)c1cccc(C(=O)Nc2cccc(-c3nc4ccccc4[nH]3)c2)c1 | . | 12µM | / | . | / | .
CCc1ccccc1Nc1nc2cc(Cl)c(Cl)cc2nc1-n1nc(C)cc1C | / | . | . | / | / | /
CCOC(=O)c1cccc(NC(=O)c2cc(CN3CCOCC3)on2)c1 | / | . | / | / | / | /
Cc1[nH]n(-c2ccccc2)c(=O)c1N=Nc1cccc(Cl)c1 | . | 9.5µM | / | . | / | ?
CN(C)c1ccc(N=Nc2ccccc2C(=O)OCC(=O)N2CCCCCC2)cc1 | . | ? | 25.1µM | . | . | .
Cc1cc(NC(=O)c2ccc3c(c2)OCO3)ccc1NC(=O)c1ccco1 | . | 21.3µM | . | . | 11.2µM | .
CCCS(=O)(=O)N1CCc2ccc(NC(=O)c3ccccc3Cl)cc2C1 | . | 17µM | / | . | / | .
COc1cc(OC)cc(C(=O)Nc2ccc(-c3nc4cc(C(C)C)ccc4o3)cc2)c1 | / | 11µM | . | / | / | /
O=C1c2ccccc2C(=O)N1OCc1cccc(Cl)c1 | . | 19µM | . | . | . | .
O=C(Cc1cccs1)NCc1cccc(CNC(=O)Cc2cccs2)c1 | . | . | . | . | . | .
COc1cc(OC)c(NS(=O)(=O)c2ccc3c(c2)CCCN3C(C)=O)cc1Cl | / | . | / | / | / | /
Cc1cc(C)n2cc(-c3ccc(Cl)cc3)c(C(=O)O)c2n1 | 16.4µM | ? | 12.6µM | 2.51µM | . | 2.82µM
